Measurements as given in PubChem BioAssay (NCI).
The panel holds about 83,000 compounds, 20% with a hit somewhere; the sample as a whole holds those more often.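 96-well plates, one dose, 48 hours. Percent growth reported; active if below 10.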 A number with no mark means an inactive call. Active and inactive are the calls of the source.

What was measured:
Test in all cases: NCI-60 one-dose screen, 48 h (100 = growth as untreated, 0 = no growth, -100 = all killed)
[1] = test system: EKVX NSCLC; conditions: 10 µM unless noted
[2] = test system: SN12C renal; conditions: 10 µM unless noted
[3] = test system: UO-31 renal; conditions: 10 µM unless noted
[4] = test system: TK-10 renal; conditions: 10 µM unless noted
[5] = test system: ACHN renal; conditions: 10 µM unless noted
[6] = test system: CAKI-1 renal; conditions: 10 µM unless noted
[7] = test system: A498 renal; conditions: 10 µM unless noted
[8] = test system: CCRF-CEM leukemia; conditions: 10 µM unless noted
[9] = test system: MOLT-4 leukemia; conditions: 10 µM unless noted
[10] = test system: SR leukemia; conditions: 10 µM unless noted
[11] = test system: RPMI-8226 leukemia; conditions: 10 µM
[12] = test system: OVCAR-8 ovarian; conditions: 10 µM unless noted
[13] = test system: OVCAR-5 ovarian; conditions: 10 µM unless noted
[14] = test system: OVCAR-4 ovarian; conditions: 10 µM unless noted
[15] = test system: SK-OV-3 ovarian; conditions: 10 µM
[16] = test system: IGROV1 ovarian; conditions: 10 µM unless noted
[17] = test system: OVCAR-3 ovarian; conditions: 10 µM unless noted
[18] = test system: HS 578T breast; conditions: 10 µM unless noted
[19] = test system: NCI/ADR-RES ovarian; conditions: 10 µM unless noted
[20] = test system: SK-MEL-2 melanoma; conditions: 10 µM unless noted

SMILES | growth [1] | growth [2] | growth [3] | growth [4] | growth [5] | growth [6] | growth [7] | growth [8] | growth [9] | growth [10] | growth [11] | growth [12] | growth [13] | growth [14] | growth [15] | growth [16] | growth [17] | growth [18] | growth [19] | growth [20]
COc1c(O)c2c3c(c1OC)-c1ccccc1CC3N(S(=O)(=O)c1ccc(C)cc1)CC2 (stereo not given) | 106% | 50% | 48% | 83.4% | 50% | 51.1% | 88.3% | 1.29% (active) | 30.7% | 9.8% (active) | 90.9% | 53.7% | 79.2% | 71.3% | 48.9% | 65.6% | -10.4% (active) | 63% | 40% | –
CCC12CCC3c4ccc(O)cc4CCC3C1CC(O)C2O (stereo not given) | 83.7% | 82.5% | 65.9% | 85.3% | 103% | 59.4% | 67.1% | 85.4% | 69.4% | 19.3% | 89% | 91.5% | 103% | 82.7% | 98.7% | 82.8% | 95.4% | 76.8% | 47.1% | –
O=C(Nc1ccccc1O)c1ccc(NS(=O)(=O)c2cccc3cccnc23)cc1 | – | 61.2% | 20.8% | – | 52.1% | – | 45.5% | 33.1% | 28.5% | 32.8% | 15.3% | 23.9% | 16.5% | 74.5% | 64.5% | 58.6% | 62.5% | 37.3% | 29.2% | 23.6%
COc1cc(-c2nc(SC(C)C)nc(Nc3cccc(C)c3)c2C#N)cc(OC)c1OC | – | 102% | 84.8% | – | 103% | 94.5% | 102% | 104% | 93.5% | 95% | – | 93.5% | 107% | 107% | – | 103% | 115% | 104% | 105% | 118%
O=C1c2ccccc2-c2cn(Cc3ccccc3)c3cccc(c23)C1c1cccnc1 (stereo not given) | 80.5% | 59.5% | 54.9% | 55.7% | 51.2% | 51.4% | 43.3% | 19.3% | 34.8% | 8.31% (active) | 64.5% | 57.9% | 75.9% | 64.3% | 37.6% | 54.5% | 2.21% (active) | 78.1% | 26.5% | –
COc1cccc(OC)c1OC(=O)c1ccccc1 | 95.8% | 91.2% | 77.5% | 114% | 107% | 88.4% | 85.6% | 92.7% | 107% | 91.7% | 96.1% | 106% | 107% | 97.4% | 106% | 116% | 123% | 96.6% | 105% | –
C[C@@H](Oc1cc(-c2cnn(C3CC4(CCCNC4)C3)c2)cnc1N)c1c(Cl)ccc(F)c1Cl (stereo not given in full) | – | 21.7% | 29.7% | – | 29.5% | – | -10.4% (active) | -6.75% (active) | -7.46% (active) | -3.47% (active) | – | 43.4% | 34.3% | 37.2% | 78% | 48.9% | 52% | 30.5% | 46.1% | -47.8% (active)
